Results on 58 compounds are retold here after PubChem BioAssay AID1619 (SRMLSC, 2009).

The whole screen tested about 220,000 compounds, of which about 830 (0.38%) were called active. These entries were drawn from the full list. Entries with a potency or affinity are not part of this list. A number with no mark means an inactive call.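 How the source made its calls: active means compound inhibiting the enzyme by more than half at any dose during confirmatory dose-response retesting; inconclusive means strong single-dose inhibitors picked by rank but not retested; inactive means the rest.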

For the assay, the target named is Leucine aminopeptidase (Plasmodium falciparum (isolate 3D7)) (UniProt Q8IL11). The experiment in a line: P. falciparum M17LAP inhibitors, primary screen, biochemical, fluorogenic H-Leu-NHMec substrate, 1536-well (AID 1619).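 Further: plate controls were full reaction with DMSO carrier for no effect and no enzyme background for full effect.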 The conditions noted are these: recombinant M17LAP, H-Leu-NHMec fluorogenic kinetic assay; at 30 µM; active compounds read high.
Chain of Leucine aminopeptidase (Plasmodium falciparum (isolate 3D7)) (Q8IL11 whole entry, looked up): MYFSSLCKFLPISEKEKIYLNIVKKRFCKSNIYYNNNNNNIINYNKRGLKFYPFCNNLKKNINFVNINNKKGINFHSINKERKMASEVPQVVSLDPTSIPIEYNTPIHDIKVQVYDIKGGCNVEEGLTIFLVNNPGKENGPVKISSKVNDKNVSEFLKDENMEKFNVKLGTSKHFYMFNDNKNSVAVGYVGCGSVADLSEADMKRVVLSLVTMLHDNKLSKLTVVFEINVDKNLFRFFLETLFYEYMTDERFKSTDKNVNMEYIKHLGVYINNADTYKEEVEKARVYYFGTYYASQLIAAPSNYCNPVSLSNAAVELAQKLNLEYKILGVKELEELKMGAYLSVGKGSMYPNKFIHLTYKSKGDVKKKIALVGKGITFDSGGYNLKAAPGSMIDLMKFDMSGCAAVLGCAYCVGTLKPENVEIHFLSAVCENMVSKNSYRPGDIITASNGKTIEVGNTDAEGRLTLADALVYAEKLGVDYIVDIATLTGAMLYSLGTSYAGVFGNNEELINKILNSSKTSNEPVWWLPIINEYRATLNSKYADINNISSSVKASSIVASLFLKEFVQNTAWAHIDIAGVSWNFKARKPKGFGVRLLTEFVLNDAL
For the compound `O=C(N/N=C/c1cccs1)c1c[nH]c2ccccc12`, the inhibition was 19.5%.

Consider `O=C(COc1ccc(C(=O)c2ccccc2)cc1)NCC(=O)Nc1ccccc1Br`, for which the inhibition is 0.07%.

`O=C1/C(=C/c2cccnc2)CCC/C1=C\c1cccnc1`: the inhibition was 12.8%.

Turning to `Cn1c(-c2ccccc2)n[nH]c1=S`, the inhibition was -6.39%.

For `N#Cc1cc(-c2ccccc2)nn1-c1ccccc1`, the inhibition was -15.3%.

For `O=C(CN1C(=O)CSC1=O)Nc1ccc2c(c1)OCCO2`, the inhibition was 53.7%.

Consider `Cc1nnc(NC(=O)c2ccccc2Br)s1`, for which the inhibition is -1.4%.

For `O=C(Nc1ccccc1C(=O)Nc1nncs1)c1ccccc1`, the inhibition was 11.8%.

For `O=C(Nc1nncs1)c1cccnc1Cl`, the inhibition was 26.3%.

Turning to `CCOc1ccccc1C(=O)Nc1nncs1`, the inhibition was -3.85%.

For the compound `CCCCc1nc2sc3c(c2c(=O)[nH]1)CCC3`, the inhibition is -6.58%.

As to `COc1ccccc1C1SCCN1S(C)(=O)=O` (stereo not drawn), the inhibition is -6.23%.

`COc1cccc(OCC(=O)O/N=C(\N)c2ccc(OC)c(OC)c2)c1`: the inhibition is -15%.

Regarding `COc1ccc2oc(C)c(C(N)=O)c2c1`, the inhibition was 2.03%.

Consider `CCOC(=O)CCC(=O)c1c(C)oc2ccc(OC)cc12`, for which the inhibition is 9.88%.

Turning to `O=C1NC[C@H](Cc2ccc(O)cc2)N(CCc2cccc3ccccc23)C1=O`, the inhibition was -2.35%.

As for `COc1ccc(NC(=O)CN2C(=O)CSC(C)C2=O)c(OC)c1` (stereo not drawn), the inhibition is 37.7%.

For `CCOc1ccc(NC(=O)CN2C(=O)NC(CCSC)C2=O)cc1` (stereo not drawn), the inhibition was 27.7%.

As for `CCOC(=O)c1ccc(NC(=O)CN2C(=O)CSC2=O)cc1`, the inhibition is 19%.

With `O=C(CN1C(=O)C2CC=CCC2C1=O)Nc1ccc(S(=O)(=O)Nc2ncccn2)cc1` (stereo not drawn), the inhibition is 1.4%.

As to `CCOc1ccc(N2C(=O)C3CCCN3C2=O)cc1` (stereo not drawn), the inhibition is -1.37%.

In the case of `CCOC(=O)c1ccc(NC(=O)CN2C(=O)CCC2=O)cc1`, the inhibition is -7.84%.

With `COc1ccc(NC(=O)CN2C(=O)CSC2=O)cc1`, the inhibition is 30.1%.

On to `CCOc1ccc(NC(=O)C2CCC(N3C(=O)C4CC=CCC4C3=O)CC2)cc1` (stereo not drawn), for which the inhibition is 48%.

Consider `Cc1cccc(OCCSc2nncn2C)c1`, for which the inhibition was -2.41%.

As for `O=C1c2ccccc2C(=O)N1CSc1nnc(Nc2ccccc2F)s1`, the inhibition is 4.65%.

As to `CN(C)c1oc(-c2ccccc2Cl)nc1S(=O)(=O)c1ccccc1`, the inhibition is 0.69%.

Regarding `Cc1cccc(C)c1NC(=S)N/N=C/c1ccccc1C(=O)O`, the inhibition is 7.19%.

Take `COc1cc(/C=C/C(=O)OCC(=O)Nc2ccccc2Cl)cc(OC)c1OC`: the inhibition is 7.2%.

For `Cc1ccccc1C(=O)NC(CC(C)C)C(=O)OCC(=O)c1c(N)n(C)c(=O)n(C)c1=O` (stereo not drawn), the inhibition is -1.49%.

`CC(C)(C)NC(=O)C(c1ccc(O)cc1)N(C(=O)CCC(=O)Nc1nccs1)c1ccc(F)cc1` (stereo not drawn): the inhibition was 13.2%.

As for `O=C(CCCOc1ccccc1)Nc1ccccc1C(F)(F)F`, the inhibition is -17.7%.

As to `O=C1CC(c2ccccc2)=NN1c1nc(-c2ccccc2)cs1`, the inhibition is -0.33%.

Take `COc1ccc(NC(=O)CN2C(=O)C(C)SC(C)C2=O)c(OC)c1` (stereo not drawn): the inhibition is 26.5%.

Consider `O=C(CN1C(=O)CSCC1=O)NCc1ccc(F)cc1`, for which the inhibition is 18.6%.

Consider `CCC1SC(CC)C(=O)N(CC(=O)NCc2ccc(F)cc2)C1=O` (stereo not drawn), for which the inhibition was 7.04%.

For the compound `CCOc1ccc(NC(=O)CN2C(=O)C(C)SC(C)C2=O)cc1` (stereo not drawn), the inhibition was 5.98%.

For the compound `CCOC(=O)c1ccc(NC(=O)CN2C(=O)CSC(C)C2=O)cc1` (stereo not drawn), the inhibition is 37%.

As to `CC1SCC(=O)N(CC(=O)Nc2ccc3c(c2)OCCO3)C1=O` (stereo not drawn), the inhibition is 2.2%.

Consider `CCOc1ccc(NC(=O)CN2C(=O)CSC2=O)cc1`, for which the inhibition is 54.4%.

For the compound `CC1SC(C)C(=O)N(CC(=O)Nc2ccc3c(c2)OCO3)C1=O` (stereo not drawn), the inhibition was 35.2%.

As to `CCOC(=O)C1(CCSC)NC(c2ccco2)C2C(=O)N(C)C(=O)C21` (stereo not drawn), the inhibition was -0.76%.

As to `CC(=O)c1sc(N2CCOCC2)nc1-c1ccccc1`, the inhibition was 9.61%.

As for `OCCC1CN(Cc2nc(-c3ccccc3)cs2)CCN1C1CCCC1` (stereo not drawn), the inhibition was 7.26%.

As for `Cc1c(-c2ccccc2)oc2c(C(=O)OCC(=O)Nc3cccc(F)c3)cccc2c1=O`, the inhibition is 2.04%.

As to `CCOC(=O)c1ccc(NC(=O)c2cccc(C)c2[N+](=O)[O-])cc1`, the inhibition was 0.85%.

For `CCCCN(CC)S(=O)(=O)c1ccc(C(=O)N(CCCN(C)C)c2nc3cc(C)cc(C)c3s2)cc1`, the inhibition is -3.97%.

Regarding `CC(=O)Nc1cccc(C(=O)OCc2ccc([N+](=O)[O-])cc2)c1`, the inhibition is 1.17%.

Consider `Cc1cccc(Nc2nnc(C)c(=O)n2N)c1`, for which the inhibition was 8.38%.

For the compound `O=c1[nH]c2ccc(S(=O)(=O)N3CCN(c4ccccc4)CC3)cc2[nH]c1=O`, the inhibition is 40.2%.

In the case of `O=c1[nH]c2ccc(S(=O)(=O)N3CCCCC3)cc2[nH]c1=O`, the inhibition is 38.3%.

With `COC(=O)NCc1ccc2c(c1)OCO2`, the inhibition is 2.83%.

Regarding `COCC(=O)NCc1ccc2c(c1)OCO2`, the inhibition was -6.02%.

Regarding `COc1ccc(OCCCC(=O)Nc2cccc(SC)c2)cc1`, the inhibition is 1.34%.

For `Nc1c(C(=O)C2CC2)sc2nc(-c3ccccc3)cc(C(F)(F)F)c12`, the inhibition is -0.94%.

Consider `O=c1cc(O)c2sc3nc(-c4ccccc4)cc(C(F)(F)F)c3c2[nH]1`, for which the inhibition is -7%.

With `Cc1cc(C)cc(N(C(=O)c2sc(C)nc2C)C(C(=O)NC(C)(C)C)c2ccncc2)c1` (stereo not drawn), the inhibition was 0.85%.

For `FCCCOc1ccc(/C=N/OCc2ccc(Cl)cc2Cl)cc1`, the inhibition is 11.5%.
